{"source": "PubChem BioAssay AID720697", "about": "(Broad Institute, 2013)", "note": "Entries with a potency or affinity are not part of this list. Records with an inconclusive call do not appear. The source made the active and inactive calls.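 The calls were made as follows: active = signal loss with fitted half-maximal concentration at or below twice the top valid tested dose in every test run; inconclusive = runs disagree, flat 30 to 70% signal loss, or poor fit; inactive = all runs flat, opposite direction, or potency beyond limit.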", "data": [{"assay": "general mammalian cell viability loss – inhibitor set, cherry-pick, set 2, cytotoxicity control for miR-122 modulator project, dose response (AID 720697);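 also: 0% = median of neutral control wells and -100% = MG132 positive control wells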", "conditions": "HEK293T viability, CellTiter-Glo luminescence, 48 h; series mostly up to 26 µM", "values": [{"compound": "COc1ccc(CN2CCN(Cc3cccn3-c3ncccn3)CC2CCO)c(C)c1C", "note": "(stereo unspecified)", "outcome": "inactive"}, {"compound": "OCc1ccc(-c2nn(Cc3ccccc3)c3ccccc23)o1", "outcome": "inactive"}, {"compound": "COC(=O)C[C@@H]1CC[C@@H]2[C@H](COc3ccc(NC(=O)c4cc(F)cc(F)c4)cc3C(=O)N2C)O1", "outcome": "inactive"}, {"compound": "CCC(=O)Nc1ccc2c(c1)C(=O)N(C)[C@@H]1CC[C@H](CC(=O)Nc3cccc(OC)c3)O[C@@H]1CO2", "outcome": "inactive"}, {"compound": "CCN(C[C@@H]1N[C@@H](CO)[C@H]1c1ccc(-c2cccc(F)c2)cc1)C(=O)CN(C)C", "outcome": "inactive"}, {"compound": "C[C@@H]1CN([C@H](C)CO)C(=O)c2cc(-c3cccc(C#N)c3)cnc2O[C@H]1CN(C)C(=O)C1CCC1", "outcome": "inactive"}, {"compound": "C/C=C/c1ccc([C@@H]2[C@@H](CN(C)C(=O)CC)N(C(=O)NC(C)C)[C@H]2CO)cc1", "outcome": "inactive"}, {"compound": "O=C(c1ccccc1)N1C[C@H]2[C@@H](c3ccccc31)[C@@H](CO)N2C(=O)CN1CCOCC1", "outcome": "inactive"}, {"compound": "O=C(NC[C@H]1[C@H](c2ccccc2)[C@H](CO)N1CC1CCCC1)c1ccncc1", "outcome": "inactive"}, {"compound": "Cc1ccc(-n2ncc(C(=O)Nc3cc(Cl)ccc3C)c2C2CCNCC2)cc1C", "outcome": "inactive"}, {"compound": "COc1cccc(NC(=O)Nc2ccc3c(c2)C(=O)N(C)[C@@H]2CC[C@H](CC(=O)O)O[C@H]2CO3)c1", "outcome": "inactive"}, {"compound": "CN1C(=O)c2cc(NS(=O)(=O)c3cccc(F)c3)ccc2OC[C@H]2O[C@@H](CC(=O)NCCN3CCCCC3)CC[C@H]21", "outcome": "inactive"}, {"compound": "Cc1ccc(NCC(=O)c2ccccc2)cc1Cl", "outcome": "inactive"}, {"compound": "CNC(=O)C[C@H]1CC[C@@H]2[C@H](COc3ccc(NC(=O)c4ccc(OC)cc4)cc3C(=O)N2C)O1", "outcome": "inactive"}, {"compound": "CN(C)C(=O)c1ccc(-c2ccc([C@H]3[C@@H](CO)N4CCCCN(C(=O)C5CCCC5)C[C@@H]34)cc2)cc1", "outcome": "inactive"}, {"compound": "COCCN(C[C@H]1[C@H](c2ccccc2)[C@@H](CO)N1C(=O)C1CCC1)C(C)=O", "outcome": "inactive"}, {"compound": "CN1C(=O)c2cc(NC(=O)c3ccc4c(c3)OCO4)ccc2OC[C@@H]2O[C@@H](CC(=O)O)CC[C@@H]21", "outcome": "inactive"}, {"compound": "CC(=O)Nc1ccc(S(=O)(=O)Nc2ccc(S(=O)(=O)Nc3nc(C)cc(C)n3)cc2)cc1", "outcome": "inactive"}, {"compound": "CCCNC(=O)Nc1ccc2c(c1)C(=O)N(C)[C@H]1CC[C@@H](CC(=O)NCC3CCCCC3)O[C@@H]1CO2", "outcome": "inactive"}, {"compound": "CN(C)CCNc1ncnc2c1sc1nc(N3CCOCC3)c3c(c12)CC(C)(C)SC3", "outcome": "inactive"}, {"compound": "CN1C(=O)c2cc(NC(=O)c3cccc(F)c3)ccc2OC[C@@H]2O[C@H](CC(=O)NC3CCC3)CC[C@@H]21", "outcome": "inactive"}, {"compound": "CN1C(=O)c2cc(NC(=O)c3cccc(F)c3)ccc2OC[C@H]2O[C@H](CC(=O)NC3CCC3)CC[C@H]21", "outcome": "inactive"}, {"compound": "CCS(=O)(=O)Nc1ccc2c(c1)C(=O)N(C)C[C@@H](OC)[C@H](C)CN(CC1CCCC1)[C@H](C)CO2", "outcome": "inactive"}, {"compound": "COCC(=O)Nc1ccc2c(c1)C(=O)N(C)[C@@H]1CC[C@H](CC(=O)NCc3ccccc3F)O[C@H]1CO2", "outcome": "inactive"}, {"compound": "CC(C)OCCCNC(=O)c1ccncc1", "outcome": "inactive"}, {"compound": "CC(C)(C)c1cc(NCCCn2ccnc2)n2ncc(-c3ccc(Cl)cc3)c2n1", "outcome": "inactive"}, {"compound": "COCC(=O)N(C[C@H]1[C@H](c2ccccc2)[C@@H](CO)N1C(=O)NC(C)C)C(C)C", "outcome": "inactive"}, {"compound": "COc1ccc(C(=O)N2C[C@H]3[C@@H](c4ccccc42)[C@@H](CO)N3C(=O)Cc2ccccn2)cc1", "outcome": "inactive"}, {"compound": "COCC(=O)Nc1ccc2c(c1)C(=O)N(C)[C@@H]1CC[C@@H](CC(=O)NC3CCCC3)O[C@H]1CO2", "outcome": "inactive"}, {"compound": "CN1C(=O)c2cc(NC(=O)c3cccc(F)c3)ccc2OC[C@@H]2O[C@@H](CC(=O)O)CC[C@H]21", "outcome": "inactive"}, {"compound": "CCNC(=O)C[C@@H]1CC[C@H]2[C@@H](COc3ccc(NC(=O)c4ccc(C(F)(F)F)cc4)cc3C(=O)N2C)O1", "outcome": "inactive"}, {"compound": "COc1ccc(-c2c(C)nn3c(N)c(-c4ccccc4)cnc23)cc1OC", "outcome": "inactive"}, {"compound": "C[C@@H]1CN([C@@H](C)CO)S(=O)(=O)c2ccc(C#Cc3ccncc3)cc2O[C@@H]1CN(C)C(=O)C1CCOCC1", "outcome": "inactive"}, {"compound": "C=CCc1c(OC)ccc2ccc(=O)oc12", "activity change, negative = cytotoxicity": "-1.92% [at 6 µM] (inactive)"}, {"compound": "CCCC(=O)Nc1ccc2c(c1)C(=O)N(C)[C@@H]1CC[C@H](CC(=O)N3CCc4ccccc4C3)O[C@H]1CO2", "outcome": "inactive"}, {"compound": "O=C(c1ccc(CNc2c(NC3CCCCC3)c(=O)c2=O)cc1)N1CCc2ccccc21", "outcome": "inactive"}]}]}
